# Laboratory results: PubChem BioAssay (NCATS)
# Results filed as inconclusive are left out. Entries that show only a call come without a potency. Values without a mark were called inactive. Calls of active or inactive are those of the source. Calls follow the shape of the dose curve; as a rule, active = well fitted inhibition curve with a large enough effect; inconclusive = small, poorly fitted or top-dose-only effect; inactive = flat fitted curve, though single readings scatter.
# Experiments:
# [1] = qHTS profiling for inhibitors of Plasmodium falciparum proliferation (AID 504749); also: nearly all actives have a fitted effect of over 60% in size; settings: P. falciparum in erythrocytes, SYBR Green DNA, 72 h
# How it was run: (§1)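 Quantitative HTS: compounds pinned into medium, infected erythrocytes added (0.3% parasitemia, 2.5% hematocrit), 72 h culture at 37 C under 5% CO2. Saponin/Triton lysis with SYBR Green I, overnight RT, then fluorescence read.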
# 3D7 = assay: as above; settings: P. falciparum in erythrocytes, SYBR Green DNA, 72 h; series mostly up to 28.7 µM
# How it was run: as §1
# 7G8 = assay: as above; settings: P. falciparum in erythrocytes, SYBR Green DNA, 72 h; series mostly up to 28.7 µM
# How it was run: as §1
# AA1029 = assay: as above; settings: P. falciparum in erythrocytes, SYBR Green DNA, 72 h; series mostly up to 28.7 µM
# How it was run: as §1
# AS120 = assay: as above; settings: P. falciparum in erythrocytes, SYBR Green DNA, 72 h; series mostly up to 28.7 µM
# How it was run: as §1
# ATS189 = assay: as above; settings: P. falciparum in erythrocytes, SYBR Green DNA, 72 h; series mostly up to 28.7 µM
# How it was run: as §1
# ATS95 = assay: as above; settings: P. falciparum in erythrocytes, SYBR Green DNA, 72 h; series mostly up to 28.7 µM
# How it was run: as §1
# C2A = assay: as above; settings: P. falciparum in erythrocytes, SYBR Green DNA, 72 h; series mostly up to 28.7 µM
# How it was run: as §1
# [2] = at 28.7 µM (top of the series), parasite line A
# [3] = at 28.7 µM (top of the series), parasite line B
# [4] = at 12.8 µM (top of the series), parasite line A
# [5] = at 12.8 µM (top of the series), parasite line B
# Potency is read from the fitted curve at half-maximal effect.
smiles,measurement,setting,value
NCc1cccnc1,"activity, negative = inhibition",[1]; [2],-9.24%
same,"activity, negative = inhibition",[1]; [3],-2.31%
same,Potency,3D7,inactive
same,Potency,7G8,inactive
same,Potency,AA1029,inactive
same,Potency,AS120,inactive
same,Potency,ATS189,inactive
same,Potency,ATS95,inactive
same,Potency,C2A,inactive
C[C@H]1C(=O)O[C@@H]2CCN3CC=C(COC(=O)[C@](C)(O)[C@]1(C)O)[C@H]23,"activity, negative = inhibition",[1]; [2],-7.4%
same,"activity, negative = inhibition",[1]; [3],-1.5%
same,Potency,3D7,inactive
same,Potency,7G8,inactive
same,Potency,AA1029,inactive
same,Potency,AS120,inactive
same,Potency,ATS189,inactive
same,Potency,ATS95,inactive
same,Potency,C2A,inactive
NC(=O)CN1CCCC1=O,"activity, negative = inhibition",[1]; [4],-0.277%
same,"activity, negative = inhibition",[1]; [5],13.3%
same,Potency,3D7,inactive
same,Potency,7G8,inactive
same,Potency,AA1029,inactive
same,Potency,AS120,inactive
same,Potency,ATS189,inactive
same,Potency,ATS95,inactive
same,Potency,C2A,inactive
CCN(CC)C(C)C(=O)c1ccccc1 (stereo not drawn),"activity, negative = inhibition",[1]; [2],-2.34%
same,"activity, negative = inhibition",[1]; [3],12.3%
same,Potency,3D7,inactive
same,Potency,7G8,inactive
same,Potency,AA1029,inactive
same,Potency,AS120,inactive
same,Potency,ATS189,inactive
same,Potency,ATS95,inactive
same,Potency,C2A,inactive
CCCCCCCCCCCC[N+](C)(C)CCOc1ccccc1,Potency,[1]; parasite line A,3.55 µM (active)
same,Potency,[1]; parasite line B,5.01 µM (active)
same,Potency,3D7,5.01 µM (active)
same,Potency,7G8,3.98 µM (active)
same,Potency,AA1029,5.01 µM (active)
same,Potency,AS120,5.01 µM (active)
same,Potency,ATS189,8.91 µM (active)
same,Potency,C2A,7.08 µM (active)
COP(=O)(OC)C(O)C(Cl)(Cl)Cl (stereo not drawn),"activity, negative = inhibition",[1]; [3],2.48%
same,Potency,3D7,inactive
same,Potency,7G8,inactive
same,Potency,AA1029,inactive
same,Potency,ATS189,inactive
same,Potency,ATS95,inactive
same,Potency,C2A,inactive
ClC1=C(Cl)C2(Cl)C(CBr)CC1(Cl)C2(Cl)Cl (stereo not drawn),"activity, negative = inhibition",[1]; [2],-10.4%
same,"activity, negative = inhibition",[1]; [3],-10.5%
same,Potency,AA1029,inactive
same,Potency,AS120,inactive
same,Potency,ATS189,inactive
same,Potency,ATS95,inactive
same,Potency,C2A,inactive
OC(O)C(Cl)(Cl)Cl,"activity, negative = inhibition",[1]; [2],9.58%
same,"activity, negative = inhibition",[1]; [3],19.3%
same,Potency,3D7,inactive
same,Potency,AA1029,inactive
same,Potency,AS120,inactive
same,Potency,ATS189,inactive
same,Potency,ATS95,inactive
same,Potency,C2A,inactive
CCS(=O)(=O)C(C)(C)S(=O)(=O)CC,"activity, negative = inhibition",[1]; [2],9.89%
same,"activity, negative = inhibition",[1]; [3],19.2%
same,Potency,3D7,inactive
same,Potency,7G8,inactive
same,Potency,AA1029,inactive
same,Potency,AS120,inactive
same,Potency,ATS189,inactive
same,Potency,ATS95,inactive
same,Potency,C2A,inactive
CN(C)C(=S)SSC(=S)N(C)C,Potency,[1]; parasite line A,2.51 µM (active)
same,Potency,[1]; parasite line B,3.16 µM (active)
same,Potency,3D7,1.58 µM (active)
same,Potency,7G8,1.12 µM (active)
same,Potency,AA1029,2.24 µM (active)
same,Potency,AS120,3.55 µM (active)
same,Potency,ATS189,4.47 µM (active)
same,Potency,ATS95,3.16 µM (active)
same,Potency,C2A,3.16 µM (active)
CC(C)[N+](C)(CCC(C(N)=O)(c1ccccc1)c1ccccc1)C(C)C,"activity, negative = inhibition",[1]; [4],-4.63%
same,"activity, negative = inhibition",[1]; [5],4.79%
same,Potency,3D7,inactive
same,Potency,AA1029,inactive
same,Potency,AS120,inactive
same,Potency,ATS189,inactive
same,Potency,ATS95,inactive
same,Potency,C2A,inactive
Clc1ccc(CO/N=C(\Cn2ccnc2)c2ccc(Cl)cc2Cl)c(Cl)c1,Potency,[1]; parasite line A,3.55 µM (active)
same,Potency,[1]; parasite line B,2.82 µM (active)
same,Potency,3D7,2.82 µM (active)
same,Potency,7G8,1.12 µM (active)
same,Potency,AA1029,5.01 µM (active)
same,Potency,AS120,2.24 µM (active)
same,Potency,ATS189,3.98 µM (active)
same,Potency,ATS95,6.31 µM (active)
same,Potency,C2A,10 µM (active)
Oc1ccc2[nH]cc(CCCCN3CC=C(c4ccccc4)CC3)c2c1,Potency,7G8,3.98 µM (active)
CCC1(CC)C(=O)NC(=O)NC1=O,"activity, negative = inhibition",[1]; [2],-0.0726%
same,"activity, negative = inhibition",[1]; [3],11.2%
same,Potency,3D7,inactive
same,Potency,AA1029,inactive
same,Potency,AS120,inactive
same,Potency,ATS189,inactive
same,Potency,ATS95,inactive
same,Potency,C2A,inactive
O=C(NC(=O)c1c(F)cccc1F)Nc1cc(Cl)c(OC(F)(F)C(F)C(F)(F)F)cc1Cl (stereo not drawn),Potency,AS120,8.91 µM (active)
N#Cc1nn(-c2c(Cl)cc(C(F)(F)F)cc2Cl)c(N)c1S(=O)C(F)(F)F (stereo not drawn),Potency,[1]; parasite line A,5.01 µM (active)
same,Potency,[1]; parasite line B,8.91 µM (active)
same,Potency,3D7,8.91 µM (active)
same,Potency,7G8,3.55 µM (active)
same,Potency,AA1029,8.91 µM (active)
same,Potency,ATS95,12.6 µM (active)
same,Potency,C2A,8.91 µM (active)
Nc1ccc(N)cc1,Potency,3D7,8.91 µM (active)
O=C1NCN(c2ccccc2)C12CCN(CCCOc1ccc(F)cc1)CC2,"activity, negative = inhibition",[1]; [3],-11.5%
same,Potency,3D7,inactive
same,Potency,7G8,11.2 µM (active)
CCNc1nc(Cl)nc(NCC)n1,"activity, negative = inhibition",[1]; [2],3.24%
same,Potency,3D7,inactive
same,Potency,7G8,inactive
same,Potency,AA1029,inactive
same,Potency,AS120,inactive
same,Potency,ATS189,inactive
same,Potency,ATS95,inactive
same,Potency,C2A,inactive
C=CCOC(Cn1ccnc1)c1ccc(Cl)cc1Cl (stereo not drawn),Potency,[1]; parasite line B,10 µM (active)
same,Potency,3D7,11.2 µM (active)
same,Potency,7G8,2 µM (active)
same,Potency,AA1029,8.91 µM (active)
same,Potency,AS120,5.01 µM (active)
same,Potency,ATS189,10 µM (active)
same,Potency,ATS95,8.91 µM (active)
CNC(=O)Oc1cccc2ccccc12,"activity, negative = inhibition",[1]; [2],-7.78%
same,"activity, negative = inhibition",[1]; [3],-8.17%
same,Potency,3D7,inactive
same,Potency,AA1029,inactive
same,Potency,AS120,inactive
same,Potency,ATS189,inactive
same,Potency,ATS95,inactive
same,Potency,C2A,inactive
CN1C[C@@H](NS(=O)(=O)N(C)C)C[C@@H]2c3cccc4c3c(cn4C)C[C@H]21,"activity, negative = inhibition",[1]; [2],-15.7%
same,"activity, negative = inhibition",[1]; [3],-6.34%
same,Potency,3D7,inactive
same,Potency,7G8,inactive
same,Potency,AS120,inactive
same,Potency,ATS189,inactive
same,Potency,ATS95,inactive
same,Potency,C2A,inactive
C#C[C@]1(O)CC[C@H]2[C@@H]3CCC4=CC(=O)CCC4=C3C=C[C@@]21CC,Potency,[1]; parasite line B,6.31 µM (active)
same,Potency,3D7,7.94 µM (active)
same,Potency,7G8,11.2 µM (active)
same,Potency,ATS95,10 µM (active)
CCN(CC)CCOC(=O)C(C)(c1ccccc1)c1ccccc1,"activity, negative = inhibition",[1]; [2],-27.7%
same,Potency,3D7,inactive
same,Potency,7G8,5.01 µM (active)
same,Potency,AA1029,4.47 µM (active)
same,Potency,C2A,inactive
CC(Cc1ccccc1)NCc1ccccc1Cl (stereo not drawn),"activity, negative = inhibition",[1]; [2],-0.799%
same,"activity, negative = inhibition",[1]; [3],-0.104%
same,Potency,3D7,inactive
same,Potency,7G8,11.2 µM (active)
same,Potency,C2A,inactive
COCC(=O)N(c1c(C)cccc1C)C(C)C(=O)OC (stereo not drawn),Potency,3D7,inactive
same,Potency,7G8,inactive
same,Potency,AA1029,inactive
same,Potency,C2A,inactive
CC[C@]1(O)CC[C@H]2[C@@H]3CCC4=CCCC[C@@H]4[C@H]3CC[C@@]21C,Potency,3D7,inactive
same,Potency,7G8,7.94 µM (active)
same,Potency,C2A,0.891 µM (active)
C[C@]12CC[C@H]3[C@@H](CC=C4C[C@@H](O)CC[C@@]43C)[C@@H]1CC[C@@H]2O,"activity, negative = inhibition",[1]; [2],1.98%
same,"activity, negative = inhibition",[1]; [3],6.49%
same,Potency,3D7,inactive
same,Potency,7G8,inactive
same,Potency,AA1029,inactive
same,Potency,AS120,inactive
same,Potency,ATS189,inactive
same,Potency,ATS95,inactive
same,Potency,C2A,inactive
C[C@]12Cc3nonc3C[C@@H]1CC[C@@H]1[C@@H]2CC[C@@]2(C)[C@H]1CC[C@]2(C)O,"activity, negative = inhibition",[1]; [3],-29.5%
same,Potency,3D7,inactive
same,Potency,AA1029,inactive
same,Potency,AS120,inactive
same,Potency,ATS189,inactive
same,Potency,ATS95,inactive
same,Potency,C2A,inactive
Cc1c(Cl)c(=O)oc2cc(OP(=O)(OCCCl)OCCCl)ccc12,Potency,[1]; parasite line A,8.91 µM (active)
same,Potency,7G8,12.6 µM (active)
same,Potency,AA1029,11.2 µM (active)
same,Potency,AS120,11.2 µM (active)
same,Potency,ATS189,11.2 µM (active)
same,Potency,ATS95,7.94 µM (active)
same,Potency,C2A,10 µM (active)
CC(C)(C)OC(=O)c1ncn2c1[C@@H]1CCCN1C(=O)c1c(Br)cccc1-2,"activity, negative = inhibition",[1]; [2],0.318%
same,"activity, negative = inhibition",[1]; [3],11.2%
same,Potency,3D7,inactive
same,Potency,AA1029,inactive
same,Potency,AS120,inactive
same,Potency,ATS189,inactive
same,Potency,ATS95,inactive
same,Potency,C2A,inactive
OC(c1ccccc1)(c1ccccc1)C1CCNCC1,"activity, negative = inhibition",[1]; [4],1.93%
same,"activity, negative = inhibition",[1]; [5],13.2%
same,Potency,3D7,inactive
same,Potency,AA1029,inactive
same,Potency,AS120,inactive
same,Potency,ATS189,inactive
same,Potency,ATS95,inactive
same,Potency,C2A,inactive
COP(=O)(OC)OC=C(Cl)Cl,"activity, negative = inhibition",[1]; [2],5.3%
same,"activity, negative = inhibition",[1]; [3],13.3%
same,Potency,3D7,inactive
same,Potency,AA1029,inactive
same,Potency,AS120,inactive
same,Potency,ATS189,inactive
same,Potency,ATS95,inactive
same,Potency,C2A,inactive
CN1CCc2cc(Cl)c(O)cc2[C@H]2c3ccccc3CC[C@@H]21,"activity, negative = inhibition",[1]; [3],-29.7%
same,Potency,7G8,11.2 µM (active)
same,Potency,C2A,inactive
CCC1(c2ccccc2)CCC(=O)NC1=O (stereo not drawn),"activity, negative = inhibition",[1]; [2],14.1%
same,"activity, negative = inhibition",[1]; [3],13.3%
same,Potency,3D7,inactive
same,Potency,AA1029,inactive
same,Potency,AS120,inactive
same,Potency,ATS189,inactive
same,Potency,ATS95,inactive
same,Potency,C2A,inactive
CN1C(=O)[C@@H](NC(=O)c2cc3ccccc3[nH]2)N=C(c2ccccc2)c2ccccc21,Potency,7G8,11.2 µM (active)
